Screen size: about 330,000 compounds; about 1,900 (0.58%) were called active. Roughly 4% stayed inconclusive and do not appear here. Not all results are given here. Entries with a potency or affinity are not part of this list. A number with no mark means an inactive call. Rule as the data show it: inconclusive = inhibition above about 70% without an active follow-up result; inactive = below that.

This assay in a line: M. tuberculosis growth inhibition, HTS (AID 449762).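 Also: bacterial growth assessed after seven days of incubation.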 Particulars: M. tuberculosis H37Rv growth inhibition, 7H9 media; at 25 µM; active compounds read high.
In the case of `O=C(Nc1nnc(C2CC2)s1)c1cncc(Br)c1`, the inhibition is 5.39%.
Consider `COc1ccc(CNC(=O)C(=O)NCCC2CCCCN2S(=O)(=O)c2cccs2)cc1` (stereo not drawn), for which the inhibition is 5.17%.
Take `COc1ccc(CCNC(=O)C(=O)NCC2OCCN2S(=O)(=O)c2ccc(C)cc2)cc1OC` (stereo not drawn): the inhibition is -6.63%.
As to `Cc1ccc(NC(=O)N2CCCC2C(=O)NCC2CCCCC2)cc1` (stereo not drawn), the inhibition is 5.67%.
As to `Clc1ccc(Cl)c(-c2ccc(/C=N/c3ncn[nH]3)o2)c1`, the inhibition was 8.33%.
Regarding `Cc1cc(C(=O)N/N=C/c2ccc(-c3ccc(C)c(Cl)c3)o2)n[nH]1`, the inhibition is 42.8%.
Under `Cc1ccc(/C=N/n2c(COc3ccccc3)n[nH]c2=S)cc1` stands 6.13%.
Regarding `O=C(COC(=O)CCc1c[nH]c2ccccc12)Nc1ccc([N+](=O)[O-])cc1`, the inhibition is 2.33%.
As for `Cc1ccc(NC(=O)COC(=O)Cc2c[nH]c3ccccc23)cc1C`, the inhibition is -4.13%.
In the case of `COc1cc(/C=C/C(=O)OCC(=O)NCCC2=CCCCC2)cc(OC)c1OC` it was 2.02%.
Consider `Cc1ccccc1NS(=O)(=O)c1ccc(C(=O)N2CCN(c3ccccc3O)CC2)cc1`, for which the inhibition was 4.31%.
On to `Cc1cccc(NS(=O)(=O)c2ccc(C(=O)N3CCCC3)cc2)c1C`, for which the inhibition was -8.71%.
Regarding `OC(COCc1ccc(Cl)cc1)CN1CCCCC1` (stereo not drawn), the inhibition is 1.29%.
With `C=CCNC(=O)/C(C#N)=C\c1cc(Cl)c(OCC)c(OC)c1`, the inhibition is 7.41%.
For the compound `COc1cccc(CN(C)C(=O)CSCC(=O)Nc2cccc(C)c2)c1OC`, the inhibition was -5.41%.
Under `CC(C)C(=O)N=c1sc2cc(F)cc(F)c2n1C` stands -9.4%; under `O=C(NCc1cccs1)c1cccc(Nc2nc3ccc(Br)cc3[nH]2)c1`, -11%; under `O=C(NCC1CC1)c1ccc(Nc2nc3ccc(Br)cc3[nH]2)cc1`, -0.43%.
Consider `CC(=O)Oc1ccc(-c2cccc(C(=O)NCCO)c2)cc1`, for which the inhibition was -0.93%.
In the case of `O=S(=O)(NC1CCCCC1Nc1ccccc1)c1ccccc1` (stereo not drawn), the inhibition was -7.27%.
Consider `O=C(CN(c1ccc(F)cc1)S(=O)(=O)c1ccc2c(c1)OCCO2)N1CCOCC1`, for which the inhibition is 1.58%.
Consider `CCCCCC(=O)NCc1c(C(F)(F)F)nn(C)c1N1CCOCC1`, for which the inhibition is -1.96%.
Take `O=C(CN1CCNC(=O)C1)NCCc1ccc(Cl)cc1Cl`: the inhibition was -0.1%.
As for `O=C(C[N+]12CCN(CC1)CC2)NCCc1ccc(Cl)cc1Cl`, the inhibition was -3.14%.
Under `COc1ccc(OC)c(NC(=O)c2cccnc2Sc2cc(C)ccc2C)c1` stands 8.29%; under `CC(C)(C)c1ccccc1OCCOCCNCc1ccccc1`, 2.6%.
Consider `Cc1ccc(S(=O)(=O)n2ccc3c(OCCOCCSCC(NC(=O)OC(C)(C)C)C(=O)O)cccc32)cc1` (stereo not drawn), for which the inhibition was 0.6%.
Turning to `O=C(CSc1nc2ccccc2[nH]1)Nc1ccc2[nH]c(=O)[nH]c2c1`, the inhibition is 8.79%.
Consider `CC(=O)Nc1ccc(NC(=O)CSc2ncnc3sc(C)c(C)c23)cc1`, for which the inhibition was -0.3%.
For the compound `CNc1nc(-c2ccc3c(c2)CCN3C(=O)c2ccccc2F)c(C)s1`, the inhibition is 9.7%.
As to `O=C1/C(=C/c2ccccn2)SC(=S)N1NS(=O)(=O)c1ccccc1`, the inhibition is 5.72%.
With `CCC(=O)NCCCCCCCCCNC(=O)CC`, the inhibition is -4.93%.
`CCC(=O)NCCCCCCNC(=O)CC`: the inhibition was 0.18%.
For `C=CCn1c(SCC(=O)Nc2ccccc2F)nnc1C(C)NC(=O)c1ccccc1F` (stereo not drawn), the inhibition is -12.4%.
For the compound `Cc1ccc(-c2c(C)n([O-])c3c([n+]2=O)CCCCC3)cc1`, the inhibition is -3.38%.
As for `CCCCSc1nnc([C@H](CC(C)C)NC(=O)OC(C)(C)C)o1`, the inhibition was -2.58%.
Take `CC(C)C[C@H](NC(=O)OC(C)(C)C)c1nnc(SCc2ccccc2)o1`: the inhibition was -3.57%.
Take `COc1ccc(C)cc1S(=O)(=O)NCc1cccs1`: the inhibition is 1.39%.
Under `O=C(NCCc1ccc(Cl)cc1)c1ccc(OCC2CCCO2)cc1` (stereo not drawn) stands 5.17%; under `O=C(NC1CCCCC1)N1CCN(Cc2nc3ccccc3c(=O)[nH]2)CC1`, -4.69%.
As for `CC(=O)Nc1ccc(NC(=S)NC(=O)C2CCCC2)cc1`, the inhibition was -8.34%.
Consider `COc1ccc(NC(=S)NC(=O)C2CCC2)cc1`, for which the inhibition was -0.22%.
On to `Cn1nc(C(F)(F)F)c(C(=O)Nc2ccc(F)cc2F)c1Sc1ccc(Cl)cc1`, for which the inhibition was -9.99%.
`COc1ccc(-c2ccc3oc(-c4ccsc4)cc(=O)c3c2)cc1F`: the inhibition was -0.47%.
As for `COc1cc(-c2ccc3oc(-c4ccsc4)cc3c2)cc(OC)c1OC`, the inhibition is 0.64%.
For the compound `O=C1c2ccccc2C(=O)N1CCc1csc(-c2cccc(F)c2)n1`, the inhibition is 3.85%.
On to `COC(=O)CC1C(=O)NCCN1C(=O)c1ccccc1` (stereo not drawn), for which the inhibition was -6.14%.
In the case of `Brc1cccc2sc(N3CCCC3)nc12` it was 6.95%; in that of `Brc1ccc2nc(N3CCN(c4ccccc4)CC3)sc2c1`, -4.96%; in that of `COc1ccc(C(=O)Nc2ccccc2C(=O)NCCN2CCOCC2)cc1OC`, 4.9%.
In the case of `O=C(COC(=O)c1ccc2c(c1)OCCO2)Nc1cccc(S(=O)(=O)N2CCOCC2)c1` it was 9.61%.
As for `COCCNC(=S)N/N=C(\C)c1ccccc1OC`, the inhibition is -6.36%.
For the compound `COc1ccccc1C(=O)NCc1ccccc1`, the inhibition was 10.8%.
For `C/C(=N\NC(=S)NCc1ccccc1)c1ccc(Br)cc1`, the inhibition is 6.33%.
Under `COc1ccccc1C(=O)NNC(=O)CCC(=O)NCc1ccccc1` stands -3.02%; under `CSc1ccccc1NC(=O)Nc1cccc(F)c1`, 1.3%; under `CC(C)(C)N(Cc1ccccc1)C(=O)COC(=O)CNC(=O)c1ccco1`, 5.79%.
`CC(C)C(NC(=O)c1cccs1)C(=O)NC1=NCCS1` (stereo not drawn): the inhibition is -3.72%.
For `COc1cc(OC)cc(C(=O)N[C@H](C(=O)Nc2nc3ccc(S(C)(=O)=O)cc3s2)C(C)C)c1`, the inhibition is 10.5%.
For the compound `CCOC(=O)c1csc(NC(=O)c2cc(=O)c3ccccc3o2)n1`, the inhibition is -0.69%.
For `CCOC(=O)c1sc(NC(=O)c2cc3ccccc3o2)nc1C`, the inhibition was 3.64%.
`COc1cc(/C=N/Nc2nc(Nc3ccccc3)nc(-n3nc(C)cc3C)n2)cc(OC)c1OC`: the inhibition is 10.6%.
Consider `COc1cccc(/C=N/Nc2nc(N3CCCC3)nc(N3CCCC3)n2)c1O`, for which the inhibition was 3.67%.

Usually inhibition stands for the drop in the measured response relative to a control, in per cent.

The record behind these values is PubChem BioAssay AID449762 (Southern Research Specialized Biocontainment Screening …, 2010).
